The subject of assay [1] is CRL-7250. As to the kind of experiment: Cytotoxic Profiling of Annotated Libraries Using Quantitative High-Throughput Screening (AID 1296008). On max response: on the % scale 0 is the no-effect control and ±100 the full control effect. The settings on record: Five cell lines viability, CellTiter-Glo ATP luminescence, 48-72 h; max response: hits give low values. Summed up:
(§1)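 Compounds were pin-transferred onto cells and incubated 48 or 72 hr at 37 degree Celsius, 95% humidity. CellTiter-Glo was added, plates sat 10 min at room temperature, then ATP-coupled luminescence was imaged as the viability read-out.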

For assay [2], the system named is HEK293. Described as above. The settings on record: Five cell lines viability, CellTiter-Glo ATP luminescence, 48-72 h; max response: hits give low values. The gist of the method:
as §1
In general terms: Cellular ATP, detected with luciferase, serves as a proxy for viable cell number.

The subject of assay [3] is PC15. The assay is described as follows: qHTS profiling for inhibitors of Plasmodium falciparum proliferation (AID 504749). The settings on record: P. falciparum in erythrocytes, SYBR Green DNA, 72 h; series mostly up to 28.7 µM. Summed up: (§2)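 P. falciparum-infected erythrocytes (0.3% parasitemia, 2.5% hematocrit final) were exposed to compounds for 72 h at 37 C in 5% CO2, then lysed with SYBR Green buffer overnight at room temperature; parasite DNA fluorescence was normalized to artemisinin and DMSO controls.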
Background: In qHTS, concentration-response curves come from the screen itself.

Assay [4] has as its system PC26. The description is as above. The settings on record: P. falciparum in erythrocytes, SYBR Green DNA, 72 h; series mostly up to 28.7 µM. Summed up:
as §2

For assay [5], the system named is PC49. The assay is described as above. The settings on record: P. falciparum in erythrocytes, SYBR Green DNA, 72 h; series mostly up to 28.7 µM. The gist of the method:
as §2

Assay [6] concerns SC27B. The assay is described as above. The settings on record: P. falciparum in erythrocytes, SYBR Green DNA, 72 h; series mostly up to 28.7 µM. Summed up:
as §2

Assay [7] relates to TAB109. The assay is described as above. The settings on record: P. falciparum in erythrocytes, SYBR Green DNA, 72 h; series mostly up to 28.7 µM. Summed up: as §2
Assay [8] deals with TAB113. The description is as above. The settings on record: P. falciparum in erythrocytes, SYBR Green DNA, 72 h; series mostly up to 28.7 µM. The gist of the method: as §2
Assay [9] deals with TAB165. The assay is described as above. The settings on record: P. falciparum in erythrocytes, SYBR Green DNA, 72 h; series mostly up to 28.7 µM. The gist of the method:
as §2

The test system of assay [10] is W2. The assay is described as above. The settings on record: P. falciparum in erythrocytes, SYBR Green DNA, 72 h; series mostly up to 28.7 µM. The gist of the method: as §2

Several values for one entry are separate records, joined by “and”; a condition that tells them apart may be missing. Identical values can stand only once. Results filed as inconclusive are left out. More than one record can exist for a structure, and the calls need not agree. A number with no mark means an inactive call. Activity calls are given as the source filed them. The call rests on the fitted dose curve; in most records, active means well fitted inhibition curve with a large enough effect; inconclusive means small, poorly fitted or top-dose-only effect; inactive means flat fitted curve, though single readings scatter.
Further: nearly all actives have a fitted effect of over 60% in size.
Potency means the concentration at half of the fitted maximal effect.

`C1Cc2[nH]nc(-c3nn[nH]n3)c2C1`: the max response in assay [1] was -5.71% and 4.92%. In addition, in [2], the max response was 2.99% and the compound was called inactive.

With `COC(=O)C[C@](O)(CCCC(C)(C)O)C(=O)O[C@@H]1C(OC)=C[C@]23CCCN2CCc2cc4c(cc2[C@H]13)OCO4`, the Potency is 0.0316 µM (active) in [3]; 0.019 µM (active) in [4]; 0.0006 µM (active) in assay [5]; 0.0282 µM (active) in assay [6]; 0.0251 µM (active) in assay [7]; 0.0158 µM (active) in assay [8]. The values for the Potency in assay [9] and in assay [10] were 0.1 µM (active) and 0.0301 µM (active), respectively. Also, the max response in assay [1] is 3.78%; in [2], -7.61%.

For `CC1=C(CO)C(=O)O[C@@H]([C@@H](C)[C@H]2CC[C@H]3[C@@H]4C[C@H]5O[C@]56[C@@H](O)C=CC(=O)[C@]6(C)[C@@H]4CC[C@]23C)C1`, the Potency in [1] is 1.48 µM (active); in assay [2] it was 0.332 µM (active).

For the compound `COc1ccc(-n2nc(C(N)=O)c3c2C(=O)N(c2ccc(N4CCCCC4=O)cc2)CC3)cc1`, the max response in assay [1] is -14% and -8.05%; in [2] it was 2.24%.

On to `CC1(C)O[C@@H]2C[C@@H]3[C@H]4C[C@@H](F)C5=CC(=O)C=C[C@]5(C)[C@@]4(F)[C@@H](O)C[C@]3(C)[C@]2(C(=O)CO)O1`, for which the Potency result in assay [3], in assay [5], in [6], in assay [7], in assay [8] and in [9] was “inactive” in each case. Besides, in [10], the Potency entry was “inactive”. The max response is -20% in [1] and -3.12% in assay [2].

`CCCNC(=O)Nc1ccc(Oc2ncnc3cc(OC)c(OC)cc23)cc1Cl`: the max response is -26.7% and 2.06% in assay [1]; -15.3% in [2]. In addition, the compound was called inactive in assay [2].

Regarding `CCc1c2c(nc3ccc(O)cc13)-c1cc3c(c(=O)n1C2)COC(=O)[C@]3(O)CC`, the Potency was 651 nM (active) and 2.64 µM (active) in [1]; 14.6 nM (active) and 16.6 nM (active) in assay [2].

Turning to `CCn1cc(-c2ccnc3[nH]c(-c4cccc(CN(C)C)c4)cc23)c(-c2ccc(NC(=O)N(C)C)cc2)n1`, the Potency in [1] was 14.8 µM (active); in assay [2], 11.8 µM (active).

Regarding `CCC1=C[C@@H]2CN(C1)Cc1c([nH]c3ccccc13)[C@@](C(=O)OC)(c1cc3c(cc1OC)N(C)[C@@H]1[C@@](O)(C(=O)OC)[C@H](OC(C)=O)[C@]4(CC)C=CCN5CC[C@]31[C@@H]54)C2`, the Potency in assay [3] is 7.08 µM (active); in [4] it was 3.38 µM (active); in assay [6], 2.24 µM (active); in assay [7], 2.24 µM (active); in [8] it was 1.58 µM (active); in assay [9], 2.51 µM (active). For the same compound, the Potency is 0.19 µM (active) in assay [10], 0.0469 µM (active) in assay [1] and 0.0235 µM (active) in [2].

Regarding `Clc1cccc(-c2nnnn2Cc2cccnc2)c1Cl`, in assay [1], the max response was -2.93%. For the same compound, in assay [2], the Potency was 26.4 µM (active) and the max response was -0.348%.

Take `O=c1[nH]c(=O)n(C2CCCO2)cc1F` (centres undefined): the Potency entry in [3], in assay [4], in assay [5], in assay [6], in assay [7] and in assay [8] was “inactive” throughout. Further, the Potency entry in assay [9] and in assay [10] was “inactive” throughout. Also, the outcome in [1] was inactive. In addition, the max response in assay [2] was -0.0583%.

In the case of `CN1c2cc(O)c(N=NC(N)=O)cc2CC1S(=O)(=O)O` (centres undefined), the Potency entry in assay [3], in assay [4], in [5], in assay [6], in [7] and in [8] was “inactive” throughout. Further, the Potency entry in assay [9] and in [10] was “inactive” throughout. Besides, the result in assay [1] was inactive. The max response in assay [2] was 2.9%.

Take `COc1ccc(F)c(F)c1C(=O)c1cnc(NC2CCN(S(C)(=O)=O)CC2)nc1N`: the Potency in [1] is 2.35 µM (active) and 3.66 µM (active); in assay [2] it was 1.05 µM (active).

With `CC1COC2(CCN(c3nc(=O)c4cc(C(F)(F)F)cc([N+](=O)[O-])c4s3)CC2)O1` (centres undefined), in assay [1], the compound was classed as inactive. Moreover, in assay [2], the max response is 2.26% and the result was inactive.

Consider `O=C(Nc1cc(C(F)(F)F)cc(C(F)(F)F)c1)c1cc(Cl)ccc1O`, for which the Potency in assay [1] was 3.72 µM (active) and 3.26 µM (active); in [2], 590 nM (active) and 1.16 µM (active).

Consider `COc1cc2nccc(Oc3ccc(NC(=O)C4(C(=O)Nc5ccc(F)cc5)CC4)cc3)c2cc1OC`, for which the Potency was 1.48 µM (active) and 13 µM (active) in [1]; 14.8 µM (active) and 16.4 µM (active) in assay [2].

For the origin of these results see PubChem BioAssay (NCATS).
